Measured values from the supplement of paper PMC8975748.
Structures can show the parent of a compound that is named as a salt. ± gives the standard deviation of the averaged measurements.

What was measured:
[1] = system: Saccharomyces cerevisiae BY4741 SeMeCo community; assay: z-score of prototroph abundance vs DMSO median; higher = larger share of this subpopulation than in DMSO controls; details: 10 µM; 24 h; SM minimal medium; subpopulation (auxotrophy): Prototroph
In short: (§1)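 Automated confocal microscopy of paraformaldehyde-fixed cells was used to follow a Saccharomyces cerevisiae BY4741 community carrying four plasmids, each restoring one auxotrophy and encoding a distinct fluorescent protein. The community was pre-grown overnight to OD600 1.0, diluted to 0.3, and added at 70 µl to 384-well plates acoustically predosed with library drugs (10 µM final) for 24 h of growth in minimal SM medium. Single-auxotroph fluorescent strains set thresholds and autofluorescence correction, and each subpopulation's abundance was scored as a z-score against the vehicle-well median.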

[2] = system: Saccharomyces cerevisiae BY4741 SeMeCo community; assay: z-score of subpopulation abundance vs DMSO median, subpopulation auxotrophic for M; higher = larger share of this subpopulation than in DMSO controls; details: 10 µM; 24 h; SM minimal medium; subpopulation (auxotrophy): M
In short: as §1

[3] = system: Saccharomyces cerevisiae BY4741 SeMeCo community; assay: z-score of subpopulation abundance vs DMSO median, subpopulation auxotrophic for L; higher = larger share of this subpopulation than in DMSO controls; details: 10 µM; 24 h; SM minimal medium; subpopulation (auxotrophy): L
In short: as §1

[4] = system: Saccharomyces cerevisiae BY4741 SeMeCo community; assay: z-score of subpopulation abundance vs DMSO median, subpopulation auxotrophic for U; higher = larger share of this subpopulation than in DMSO controls; details: 10 µM; 24 h; SM minimal medium; subpopulation (auxotrophy): U
In short: as §1

[5] = system: Saccharomyces cerevisiae BY4741 SeMeCo community; assay: z-score of subpopulation abundance vs DMSO median, subpopulation auxotrophic for H; higher = larger share of this subpopulation than in DMSO controls; details: 10 µM; 24 h; SM minimal medium; subpopulation (auxotrophy): H
In short: as §1

[6] = system: Saccharomyces cerevisiae BY4741 SeMeCo community; assay: z-score of subpopulation abundance vs DMSO median, subpopulation auxotrophic for LU; higher = larger share of this subpopulation than in DMSO controls; details: 10 µM; 24 h; SM minimal medium; subpopulation (auxotrophy): LU
In short: as §1

[7] = system: Saccharomyces cerevisiae BY4741 SeMeCo community; assay: z-score of subpopulation abundance vs DMSO median, subpopulation auxotrophic for LM; higher = larger share of this subpopulation than in DMSO controls; details: 10 µM; 24 h; SM minimal medium; subpopulation (auxotrophy): LM
In short: as §1

[8] = system: Saccharomyces cerevisiae BY4741 SeMeCo community; assay: z-score of subpopulation abundance vs DMSO median, subpopulation auxotrophic for HM; higher = larger share of this subpopulation than in DMSO controls; details: 10 µM; 24 h; SM minimal medium; subpopulation (auxotrophy): HM
In short: as §1

[9] = system: Saccharomyces cerevisiae BY4741 SeMeCo community; assay: z-score of subpopulation abundance vs DMSO median, subpopulation auxotrophic for HU; higher = larger share of this subpopulation than in DMSO controls; details: 10 µM; 24 h; SM minimal medium; subpopulation (auxotrophy): HU
In short: as §1

[10] = system: Saccharomyces cerevisiae BY4741 SeMeCo community; assay: z-score of subpopulation abundance vs DMSO median, subpopulation auxotrophic for UM; higher = larger share of this subpopulation than in DMSO controls; details: 10 µM; 24 h; SM minimal medium; subpopulation (auxotrophy): UM
In short: as §1

[11] = system: Saccharomyces cerevisiae BY4741 SeMeCo community; assay: z-score of subpopulation abundance vs DMSO median, subpopulation auxotrophic for HLU; higher = larger share of this subpopulation than in DMSO controls; details: 10 µM; 24 h; SM minimal medium; subpopulation (auxotrophy): HLU
In short: as §1

[12] = system: Saccharomyces cerevisiae BY4741 SeMeCo community; assay: z-score of subpopulation abundance vs DMSO median, subpopulation auxotrophic for HLM; higher = larger share of this subpopulation than in DMSO controls; details: 10 µM; 24 h; SM minimal medium; subpopulation (auxotrophy): HLM
In short: as §1

[13] = system: Saccharomyces cerevisiae BY4741 SeMeCo community; assay: z-score of subpopulation abundance vs DMSO median, subpopulation auxotrophic for HUM; higher = larger share of this subpopulation than in DMSO controls; details: 10 µM; 24 h; SM minimal medium; subpopulation (auxotrophy): HUM
In short: as §1

[14] = system: Saccharomyces cerevisiae BY4741 SeMeCo community; assay: z-score of subpopulation abundance vs DMSO median, subpopulation auxotrophic for LUM; higher = larger share of this subpopulation than in DMSO controls; details: 10 µM; 24 h; SM minimal medium; subpopulation (auxotrophy): LUM
In short: as §1

[15] = system: Saccharomyces cerevisiae BY4741 SeMeCo community; assay: z-score of subpopulation abundance vs DMSO median, subpopulation auxotrophic for HLUM; higher = larger share of this subpopulation than in DMSO controls; details: 10 µM; 24 h; SM minimal medium; subpopulation (auxotrophy): HLUM
In short: as §1

[16] = system: Saccharomyces cerevisiae BY4741 SeMeCo community; assay: z-score of subpopulation abundance vs DMSO median, subpopulation auxotrophic for HL; higher = larger share of this subpopulation than in DMSO controls; details: 10 µM; 24 h; SM minimal medium; subpopulation (auxotrophy): HL
In short: as §1

[17] = system: Saccharomyces cerevisiae BY4741 SeMeCo community; assay: mean cell size (pixel area) (pixels); higher = larger cells; details: 10 µM; 24 h; SM minimal medium
In short: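 Drug was acoustically predosed into 384-well plates to a final 10 µM in SM medium, and each well received 70 µl of Saccharomyces cerevisiae BY4741 diluted to OD600 = 0.3 from an overnight preculture at OD600 = 1.0. This four-plasmid fluorescent community carries one fluorescent marker per plasmid, and each plasmid complements one auxotrophy. After 24 h, the cells were fixed with paraformaldehyde and imaged by automated confocal microscopy, and Harmony analysis yielded mean cell pixel area per well. Each value is averaged over 3 replicates. Same SeMeCo high-content imaging drug screen: Selleck FDA-approved drugs at 10 µM, 24 h in SM medium, 384-well plates, 3 replicates.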

Compound	z-score of prototroph abundance [1]	z-score of subpopulation abundance [2]	z-score of subpopulation abundance [3]	z-score of subpopulation abundance [4]	z-score of subpopulation abundance [5]	z-score of subpopulation abundance [6]	z-score of subpopulation abundance [7]	z-score of subpopulation abundance [8]	z-score of subpopulation abundance [9]	z-score of subpopulation abundance [10]	z-score of subpopulation abundance [11]	z-score of subpopulation abundance [12]	z-score of subpopulation abundance [13]	z-score of subpopulation abundance [14]	z-score of subpopulation abundance [15]	z-score of subpopulation abundance [16]	mean cell size [17]
CCCCCCCCN=c1ccn(CCCCCCCCCCn2ccc(=NCCCCCCCC)cc2)cc1 [Octenidine Dihydrochloride]	-16.1	-8.04	3.6	2.6	13.2	14.2	0.87	6.33	23.6	13.5	5.94	27.7	26.9	13.8	58.5		
CN(CCOc1ccc(NS(C)(=O)=O)cc1)CCc1ccc(NS(C)(=O)=O)cc1 [Dofetilide]	0.39	-0.18	-0.53	0.48	-0.68	0.5	0.47	-0.88	0.18		-0.23	-0.86	0.21	-0.27	-0.1	-0.22	
O=C(O)Cc1ccccc1Nc1c(Cl)cccc1Cl [Diclofenac Sodium]	1.13	0.68	-0.21	-0.91	-0.51	-0.84	-0.23	-0.3	-1.76	-1.45	-1.75	-0.07	-1.27	-0.98	-0.38	-0.56	
CC(=O)C1C(=O)C=C(C)OC1=O (stereo unspecified) [Sodium dehydroacetate]	-1.07	0.37	1.59	1.63	-1.35	2.06	0.56	0.2	0.24	0.54	1.27	0.13	-0.21	1.14	1.61	0.4	
COc1ccc(CNc2nc(N3CCC[C@H]3CO)ncc2C(=O)NCc2ncccn2)cc1Cl [Avanafil]	-0.15	0.21	-0.77	0.68	-0.56	-0.03			0.11	0.93	0.58	-0.87	0.44	-0.38	-0.54	-0.55	12.5 ± 0.16
CCCCCOc1ccc(-c2cc(-c3ccc(C(=O)N[C@H]4C[C@@H](O)[C@@H](O)NC(=O)[C@@H]5[C@@H](O)[C@@H](C)CN5C(=O)[C@H]([C@H](O)CC(N)=O)NC(=O)[C@H]([C@H](O)[C@@H](O)c5ccc(O)c(OS(=O)(=O)O)c5)NC(=O)[C@@H]5C[C@@H](O)CN5C(=O)[C@H]([C@@H](C)O)NC4=O)cc3)no2)cc1 [Micafungin Sodium]	-14.6	-8.01	5.22	-1.73	27.4	1.46	0.72	1.38	13.2	1.81	12	61.8	13.9	4.1	86.5		
CC1=C(C(=O)OC(C)C)C(c2cccc([N+](=O)[O-])c2)C(C(=O)OC2CN(C(c3ccccc3)c3ccccc3)C2)=C(N)N1 (stereo unspecified) [Azelnidipine]	-0.48	-0.27	-0.9	0.39	0.22	0.86	-0.63	0.77	1.39	0.01	-0.12	0.09	0.26	0.01	-0.49	-0.34	
CC(=O)[C@H]1CC[C@H]2[C@@H]3CC=C4C[C@@H](O)CC[C@]4(C)[C@H]3CC[C@]12C [Pregnenolone]	0.29	-0.05	1.12	-0.89	-0.46	-0.42	0.32	-0.44	-0.76	-0.48	-0.1	0.71	-0.94	-0.02	0.21	0.47	
COc1ccccc1N1CCN(CCCNc2cc(=O)n(C)c(=O)n2C)CC1 [Urapidil HCl]	-0.23	-0.32	-1	1.09	-0.78	0.29	-0.25	-0.81	0.01	0	-0.11	-0.67	-0.59	-0.71	-0.28	-0.53	
C[C@@H](O)[C@H]1C(=O)N2C(C(=O)O)=C(S[C@@H]3CN[C@H](C(=O)Nc4cccc(C(=O)O)c4)C3)[C@H](C)[C@H]12 [Ertapenem sodium]		0.04	-0.78	-0.15	0.48	-0.01	-0.04	-0.22	-0.53	0.16	-1.03	-0.62	0	-0.18	-0.21		
CCN(CC)CCNC(=O)c1cc(S(C)(=O)=O)ccc1OC [Tiapride Hydrochloride]	-1.37	0.16	0.96	0.29	0.23	1.17			0.47	0.43	0.72	3.15	0.14	0.9	2.52	0.93	12.36 ± 0.12
CCN(CC)C(=O)[C@@]1(c2ccccc2)C[C@H]1CN [Levomilnacipran Hydrochloride]	-0.02	-0.27	-1.78	1.27	-0.22	-0.02	-1.21	-0.69	1.07	0.93	-0.95	-1.07	-0.17	-0.59	-0.66	-0.6	
CC[C@H](C)[C@H](N)C1=N[C@H](C(=O)N[C@@H](CC(C)C)C(=O)N[C@H](CCC(=O)O)C(=O)N[C@H](C(=O)N[C@H]2CCCCNC(=O)[C@H](CC(N)=O)NC(=O)[C@@H](CC(=O)O)NC(=O)[C@H](Cc3cnc[nH]3)NC(=O)[C@@H](Cc3ccccc3)NC(=O)[C@H]([C@@H](C)CC)NC(=O)[C@@H](CCCN)NC2=O)[C@@H](C)CC)CS1 [Bacitracin]	-2.14	-0.01	1.05	0.29	3.13	0.64	1.28	1.2	2.07	0.03	3.61	1.35	1.59		1.51	3.67	
Clc1ccc(C(Cn2ccnc2)OCc2ccsc2Cl)c(Cl)c1 (stereo unspecified) [Tioconazole]	-7.82	-0.92	-2.45	1.22	19.7	-0.51	-1.99	3.87	10.2	8.69	3.35	20	3.39	4.03	15.6	6.06	
